Unmarked numbers belong to inactive results. Activity calls are given as the source filed them. Rule as the data show it: active = remaining activity below about 50%; inactive = the rest.
molecular target: Phospholipase D2 (Homo sapiens) (UniProt O14939); assay: PLD2 inhibitors in cells, cell-based, HEK293, single concentration (AID 602143); settings: HEK293 cellular PLD2 activity, percent of control; stronger effect = lower value;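 also: tested at 200 nM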
Sequence (O14939 whole entry, looked up): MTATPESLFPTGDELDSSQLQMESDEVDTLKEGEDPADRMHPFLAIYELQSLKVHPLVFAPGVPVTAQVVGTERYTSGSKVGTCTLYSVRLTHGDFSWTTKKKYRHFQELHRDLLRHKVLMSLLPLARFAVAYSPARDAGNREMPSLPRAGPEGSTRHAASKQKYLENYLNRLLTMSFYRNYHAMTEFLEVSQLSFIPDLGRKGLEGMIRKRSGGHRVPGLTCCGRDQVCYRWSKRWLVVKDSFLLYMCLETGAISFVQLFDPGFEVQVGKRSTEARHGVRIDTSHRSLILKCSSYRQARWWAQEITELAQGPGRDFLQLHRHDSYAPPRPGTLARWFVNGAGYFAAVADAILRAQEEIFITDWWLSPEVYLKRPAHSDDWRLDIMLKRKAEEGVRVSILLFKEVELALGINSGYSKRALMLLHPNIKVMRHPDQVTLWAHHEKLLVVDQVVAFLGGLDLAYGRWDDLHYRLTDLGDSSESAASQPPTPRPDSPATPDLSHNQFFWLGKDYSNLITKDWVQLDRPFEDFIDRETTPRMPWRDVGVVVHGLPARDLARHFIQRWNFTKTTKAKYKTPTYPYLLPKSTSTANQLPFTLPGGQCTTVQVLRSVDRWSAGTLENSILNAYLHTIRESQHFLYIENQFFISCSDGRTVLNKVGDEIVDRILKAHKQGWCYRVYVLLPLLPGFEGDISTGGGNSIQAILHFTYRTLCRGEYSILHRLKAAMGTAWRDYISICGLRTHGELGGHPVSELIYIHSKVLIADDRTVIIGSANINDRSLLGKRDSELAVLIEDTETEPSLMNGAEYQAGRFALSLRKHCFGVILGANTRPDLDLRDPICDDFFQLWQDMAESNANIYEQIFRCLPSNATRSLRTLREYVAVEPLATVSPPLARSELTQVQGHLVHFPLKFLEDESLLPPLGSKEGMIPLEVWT
Sequence (O14939 whole entry, looked up): as above

Compared with O=C(CCc1ccccc1)NCCN1CCC(n2c(=O)[nH]c3ccccc32)CC1, Cc1cccc(C(=O)NCCN2CCC(n3c(=O)[nH]c4ccccc43)CC2)n1 is lower in remaining activity: 80.7% for the first, 52.5% for the second.

Compared with C[C@@H](CN1CCC2(CC1)CCN(C)C2=O)NC(=O)c1ccc2ccccc2c1, C[C@@H](CN1CCC2(CCc3ccccc32)CC1)NC(=O)c1ccc2ccccc2c1 is lower in remaining activity: 135% for the first, 104% for the second.

Going from O=C(NCCN1CCC(c2nc3ccccc3[nH]2)CC1)C1CC1c1ccccc1 (configuration not stated) to C[C@@H](CN1CCC(c2nc3ccccc3[nH]2)CC1)NC(=O)C1CC1c1ccccc1 (some centres not stated), the remaining activity falls from 95.6% to 90.3%.

Going from O=C1c2ccccc2C(=O)N1CCCN1CCC(c2nc3ccccc3[nH]2)CC1 to O=C(NCCN1CCC(c2nc3ccccc3[nH]2)CC1)c1ccc2ccccc2c1, the remaining activity rises from 82.5% to 95.1%.

First: C[C@@H](CN1CCC(n2c(=O)[nH]c3cc(-c4ccsc4)ccc32)CC1)NC(=O)[C@H]1C[C@@H]1c1ccccc1
Second: C[C@@H](CN1CCC(n2c(=O)[nH]c3cc(-c4cccnc4)ccc32)CC1)NC(=O)[C@H]1C[C@@H]1c1ccccc1
The remaining activity of the first is higher: 81.2% for the first, 72.1% for the second.

Going from C[C@@H](CN1CCC(n2c(=O)[nH]c3cc(-c4ccc(C(F)(F)F)cc4)ccc32)CC1)NC(=O)[C@H]1C[C@@H]1c1ccccc1 to C[C@@H](CN1CCC(n2c(=O)[nH]c3ccccc32)CC1)NC(=O)c1ccco1, the remaining activity rises from 70.9% to 97.1%.

Compared with O=C(NCCN1CCC(C(=O)NCCc2ccccn2)CC1)c1ccc2ccccc2c1, O=C(NCCN1CCC(C(=O)NCC2CC2)CC1)c1ccc2ccccc2c1 is higher in remaining activity: 100% for the first, 108% for the second.

Compared with O=C(NCCN1CCC2(CCc3ccccc32)CC1)c1ccc2ccccc2c1, O=C(NCCN1CCC(n2c(=O)[nH]c3cc(Cl)ccc32)CC1)c1ccc(Cl)cc1 is lower in remaining activity: 124% for the first, 56.9% for the second.

Going from O=C(c1ccc(Cl)cc1)N1CCC2(CC1)C(=O)NCN2c1ccccc1 to O=C(N[C@@H](Cc1ccccc1)CN1CCC(n2c(=O)[nH]c3ccccc32)CC1)c1ccc(F)c(F)c1, the remaining activity rises from 69.9% to 124%.

Going from Nc1ccc(C(=O)NCCN2CCC(n3c(=O)[nH]c4ccccc43)CC2)c(F)c1 to O=C(NCCN1CCC(n2c(=O)[nH]c3ccccc32)CC1)Nc1cccc(F)c1, the remaining activity rises from 60.4% to 87.9%.

Going from C[C@@H](CN1CCC(n2c(=O)[nH]c3ccccc32)CC1)NC(=O)c1ccc(Cl)c(Cl)c1 to C[C@@H](CN1CCC(n2c(=O)[nH]c3ccccc32)CC1)NC(=O)COc1ccccc1, the remaining activity rises from 76.3% to 88.2%.

Compared with O=C1c2ccccc2C(=O)N1CCCNCc1ccccn1, O=C1c2ccccc2C(=O)N1CCN1CCC(n2c(=O)[nH]c3cc(Cl)ccc32)CC1 is lower in remaining activity: 116% for the first, 90.8% for the second.

C[C@H](CN1CCC(n2nnc3ccccc32)CC1)NC(=O)c1cnc2ccccc2c1 showed a remaining activity of 68.5%.

In the case of C[C@@H](CN1CCC(n2c(=O)[nH]c3ccccc32)CC1)NC(=O)c1cc2ccccc2s1, the remaining activity is reported as 38.6% (active).
With O=C(NCCN1CC=C(n2c(=O)[nH]c3ccccc32)CC1)C1CC1c1ccccc1 (configuration not stated) the remaining activity was 28.2% (active).
